Measured values from the supplement of paper PMC7858590.
± gives the standard deviation of the averaged measurements.

Test system: human monocyte-derived macrophages (polarized)
Assay: cell shape (eccentricity) Z-score vs DMSO control; higher = more elongated, M2-like morphology
Details: 5 µM; 24 h; macrophage state: M1-polarized (IFNg + TNFa), cytokines present during treatment
Procedure: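 Primary-screen hits were rescreened on polarized hMDMs with the differentiating cytokines (IL-4 + IL-13 or IFNg + TNFa) kept in the medium during treatment with compound at 5 uM for 24 h. The eccentricity Z-score vs DMSO wells is averaged over experiments.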

| SMILES | cell shape (Z-score) |
| --- | --- |
| Cn1cncc1[C@@](N)(c1ccc(Cl)cc1)c1ccc2c(c1)c(-c1cccc(Cl)c1)cc(=O)n2C | -0.763 |
| COc1ccc(-c2oc3ccccc3c(=O)c2O)cc1OC | -0.838 |
| C=C(c1ccc(C(=O)O)cc1)c1cc2c(cc1C)C(C)(C)CCC2(C)C | 8.49 |
| C(=N\NC1=NCCN1)/c1c2ccccc2c(/C=N/NC2=NCCN2)c2ccccc12 | 33.2 |
| CCC[C@H](N[C@@H](C)C(=O)N1[C@H](C(=O)O)C[C@@H]2CCCC[C@@H]21)C(=O)OCC | -1.48 |
| CC(C)n1cnc2c(NCc3ccccc3)nc(NCCO)nc21 | 0.237 |
| C[C@H]1[C@H](NC(=O)/C(=N\OC(C)(C)C(=O)O)c2csc(N)n2)C(=O)N1S(=O)(=O)O | 0.443 |
| Nc1nc2c(ncn2COCCO)c(=O)[nH]1 | -5.79 |
| O=C(/C=C/c1ccccc1)c1ccc(O)cc1 | 8.35 |
| CC(C)C[C@H](NC(=O)CNC(=O)c1cc(Cl)ccc1Cl)B(O)O | 0.365 |
| CC1(C)CC[C@]2(C(=O)O)CC[C@]3(C)C(=CCC4[C@@]5(C)CC[C@@H](O)C(C)(C)C5CC[C@]43C)C2C1 (stereo not given in full) | -1.9 |
| Cc1c(C(N)=O)cc([N+](=O)[O-])cc1[N+](=O)[O-] | 3.38 |
| CCc1cnn2c(NCc3ccc[n+]([O-])c3)cc(N3CCCC[C@H]3CCO)nc12 | 8 |
| COCc1c(C(C)C)nc(C(C)C)c(/C=C/[C@@H](O)C[C@@H](O)CC(=O)O)c1-c1ccc(F)cc1 | 9.45 |
| Cc1cc(Nc2nc(N[C@@H](C)c3ncc(F)cn3)ncc2Cl)[nH]n1 | 10.1 |
| CC1=C(/C=C/C(C)=C/C=C/C(C)=C/C(=O)O)C(C)(C)CCC1 | 7.03 |
| COc1cc(OC)c(/C=C/S(=O)(=O)Cc2ccc(OC)c(NCC(=O)O)c2)c(OC)c1 | -2.86 |

Same assay, conditions: 5 µM; 24 h; macrophage state: M2-polarized (IL-4 + IL-13), cytokines present during treatment

| SMILES | cell shape (Z-score) |
| --- | --- |
| CN[C@H]1CC[C@@H](c2ccc(Cl)c(Cl)c2)c2ccccc21 | -4.29 |
| C[C@@H]1O[C@@H](O[C@@H]2[C@@H](O)[C@H](OC(=O)[C@]34CCC(C)(C)CC3C3=CCC5[C@@]6(C)CC[C@H](OC7OC(CO)C(OC8OCC(O)C(O)C8O)C(O)C7O)C(C)(C)C6CC[C@@]5(C)[C@]3(C)CC4O)O[C@H]2CO)[C@H](O)[C@H](O)[C@H]1O[C@H]1OC[C@](O)(CO)[C@H]1O (stereo not given in full) | -4.86 |
| CCOc1nc2cccc(C(=O)OC(C)OC(=O)OC3CCCCC3)c2n1Cc1ccc(-c2ccccc2-c2nn[nH]n2)cc1 (stereo not given) | -2.81 |
| COC(=O)Nc1nc2ccc(C(=O)C3CC3)cc2[nH]1 | -16.3 |
| O=C1c2ccccc2C(Cc2ccnc(F)c2)(Cc2ccnc(F)c2)c2ccccc21 | 1.79 |
| O=C(O)CN1C(=O)c2cccc3cccc(c23)C1=O | 9.63 |
| C=C(C(=O)O)[C@@H]1CC[C@@]2(C)CC[C@H](O)[C@@]2(C(C)=O)C1 | -6.45 |
| O=C(Nc1ccc([N+](=O)[O-])cc1O)Nc1ccccc1Br | -12.2 |
| Cc1cc(NS(=O)(=O)c2ccc(N)cc2)no1 | -9.54 |
| CC(C)CC1NC(=O)C(C)NC1=O (stereo not given) | -2.08 |
| CN(C)c1ccc(C(=C2C=CC(=[N+](C)C)C=C2)c2ccc(N(C)C)cc2)cc1 | -9.83 |
| CC(=O)Cc1cc(=O)c2c(C)cc(O)c(C3OC(CO)C(O)C(O)C3O)c2o1 (stereo not given) | -1.16 |
| O=C(Nc1nc2ccc(NC(=O)C34CC5CC(CC(C5)C3)C4)cc2s1)c1ccccc1 | -6.86 |
| CCCCC[C@H](O)/C=C/[C@H]1[C@H](O)CC(=O)[C@@H]1CCCCCCC(=O)O | -28.2 |
| CC(C)c1ccc(Cn2ccc3c4c(N)nc(NC5CC5)nc4ccc32)cc1 | -11 |
| CC1=CC[C@@]2(C)CC[C@@](O)(C(C)C)[C@@H]2[C@@H](O)C1 | -2.34 ± 1.2 |
| CCCCCCCCc1ccc(CCC(N)(CO)CO)cc1 | -15.5 |
| COc1ccc(C(=O)CC2(O)C(=O)Nc3c(Cl)ccc(Cl)c32)cc1 (stereo not given) | -16.1 |
